The values below come from PubChem BioAssay (Tox21).

Molecules are shown by their SMILES. Several values for one entry are separate records, joined by “and”; a condition that tells them apart may be missing. Identical values can stand only once. Unmarked numbers belong to inactive results. Records with an inconclusive call do not appear. Activity calls are given as the source filed them. Unless noted, the call rests on the fitted dose curve; in most records, active means well fitted curve in the direction sought with a large enough effect in the repeat runs; inconclusive means weak or mixed curves; inactive means no such curve, though single readings can be large; an effect the other way counts as inactive or inconclusive.

Test [1] in a line: qHTS assay to identify small molecule antagonists of the estrogen related receptor (ERR) signaling pathway from Tox21 library - cell viability counter screen (AID 1224834). Further: nearly all actives have a fitted effect of over 30% in size. Further: potency means the concentration at half of the fitted maximal effect. The essentials: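 CellTiter-Fluor fluorescence, read after 30 min at 37 C, measures viability of ERR cells. Cells plated at 2,000/well and incubated 6 h before pin-tool compound addition, then exposed 17.5 hours at 37 C.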
(Quantitative high-throughput screening tests each substance at several concentrations.)

Test [2] addresses Luciferin 4-monooxygenase (Photinus pyralis) (UniProt P08659). As to the kind of experiment: qHTS assay to identify small molecule inhibitors of firefly luciferase (AID 1224835). Further: nearly all actives have a fitted effect of over 25% in size. Further: potency means the concentration at half of the fitted maximal effect. The procedure, abridged: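 Biochemical qHTS: compounds run as interplate titrations against purified firefly enzyme, with D-luciferin and ATP each at its KM concentration. Light output recorded by CCD imaging.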

Test [3] is described as follows: qHTS assay to identify small molecule agonists of the constitutive androstane receptor (CAR) signaling pathway - cell viability counter screen (AID 1224836). Further: nearly all actives have a fitted effect of over 45% in size. The essentials: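 HepG2 cells stably carrying hCAR and a CYP2B6-2.2kb reporter were plated 4 h, then given compounds at 15 concentrations plus PK11195 (final 0.75 uM). After 23 h at 37 C, viability was read by CellTiter-Fluor fluorescence.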

A short description of test [4]: qHTS assay to identify small molecule antagonists of the constitutive androstane receptor (CAR) signaling pathway - cell viability counter screen (AID 1224837). Further: nearly all actives have a fitted effect of over 45% in size. The essentials: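 Cytotoxicity counter-screen: CellTiter-Fluor fluorescence after 23 h compound exposure (15-point qHTS) in double-stable HepG2-CYP2B6-hCAR cells, with 50 nM CITCO added.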
For test [5], the target named is Nuclear receptor subfamily 1 group I member 3 (Homo sapiens) (UniProt Q14994). Kind of test: qHTS assay to identify small molecule antagonists of the constitutive androstane receptor (CAR) signaling pathway (AID 1224838). Further: nearly all actives have a fitted effect of over 40% in size. The procedure, abridged: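 Antagonism measured as luciferase signal (ONE-Glo, 30 min, room temperature) in CAR-stimulated cells: HepG2-CYP2B6-hCAR double-stable line exposed 24 hr at 37 C to compound in a 15-point series plus 50 nM CITCO.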
Sequence of Nuclear receptor subfamily 1 group I member 3 (Homo sapiens) (Q14994 whole entry, looked up): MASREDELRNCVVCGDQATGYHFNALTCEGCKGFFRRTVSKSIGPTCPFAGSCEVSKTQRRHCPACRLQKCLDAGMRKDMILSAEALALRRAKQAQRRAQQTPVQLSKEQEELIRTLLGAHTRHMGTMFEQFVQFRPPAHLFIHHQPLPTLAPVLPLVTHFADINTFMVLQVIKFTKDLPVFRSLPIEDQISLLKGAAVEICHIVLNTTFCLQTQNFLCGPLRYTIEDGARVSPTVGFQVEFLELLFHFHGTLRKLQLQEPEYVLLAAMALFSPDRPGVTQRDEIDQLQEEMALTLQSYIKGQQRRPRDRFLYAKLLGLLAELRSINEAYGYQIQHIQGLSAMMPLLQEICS

Test [6] shares this target. As to the kind of experiment: qHTS assay to identify small molecule agonists of the constitutive androstane receptor (CAR) signaling pathway (AID 1224839). Further: nearly all actives have a fitted effect of over 15% in size. The procedure, abridged:
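HepG2 cells stably expressing hCAR and a CYP2B6-2.2kb luciferase reporter were treated with compounds at 15 concentrations plus 0.75 uM PK11195 (final) for 24 h at 37 C; luminescence was read after ONE-Glo addition.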

Test [7] is described as follows: qHTS assay to identify small molecule antagonists of the estrogen related receptor signaling pathway with the pleiotropic PPARgamma coactivator (PGC) from Tox21 10K library - cell viability counter screen (AID 1224840; active means well fitted cell-killing curve with a large enough effect in the repeat runs, not every such curve was filed as active; further: nearly all actives have a fitted effect of over 40% in size; further: potency means the concentration at half of the fitted maximal effect). The essentials:
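Counter-screen for cytotoxicity: after 17.5 h compound exposure at 37 C, CellTiter-Fluor reagent added to PGC/ERR cells for 30 min and fluorescence read. Cells were seeded at 2,000 per well 6 h before dosing.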

Test [8] is described as follows: qHTS assay to identify small molecule agonists of the hypoxia (HIF-1) signaling pathway - cell viability counter screen (AID 1224844; calls by dose curve; further: nearly all actives have a fitted effect of over 50% in size; further: potency means the concentration at half of the fitted maximal effect). The procedure, abridged: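 Cytotoxicity measured by CellTiter-Glo ATP luminescence in the wells also read for beta-lactamase signal. Cells were HRE-bla ME-180 (2,000/well, 0.5% dialyzed FBS), exposed to compounds for 17 h at 37C.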

Test [9] in a line: qHTS assay to identify small molecule agonists of H2AX (AID 1224845; active means well fitted activation curve with a large enough effect in the signal ratio in the repeat runs, not every such curve was filed as active; the % refers to the signal ratio). The essentials: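 Wild-type CHO-K1 cells, plated overnight, exposed 3hr at 37C to 15 concentrations (0.76% DMSO final). Lysed, then HTRF anti-pH2AX (S139) cryptate and anti-H2AX-d2 antibodies, 24 hr room temperature; 665/620 nm emission read.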
The nature of test [10]: qHTS assay to identify small molecule agonists of the hypoxia (HIF-1) signaling pathway (AID 1224846; active means well fitted activation curve with a large enough effect in the signal ratio in the repeat runs, not every such curve was filed as active; the % refers to the signal ratio). The procedure, abridged: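 Compounds added to ME-180 cells carrying hypoxia-response-element beta-lactamase reporter (0.5% dialyzed FBS, 5 h preplating), 17 h at 37C; agonist activity detected by CCF4-AM B/G FRET read-out.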
Test [11] in a line: qHTS assay to identify small molecule agonists of H2AX - cell viability counter screen (AID 1224847; calls by dose curve; further: nearly all actives have a fitted effect of over 30% in size; further: potency means the concentration at half of the fitted maximal effect). The essentials: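 Wild-type CHO-K1 cells (10% FBS medium) were plated overnight at 37C, exposed to compounds at 15 concentrations for 3 hr at 37C (0.76% DMSO final), and viability was read as CellTiter-Glo luminescence after 30 min at room temperature.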
Test [12] in a line: qHTS RealTime-Glo MT Cell Viability Assay in HepG2 cells - 24 hour (AID 1224867). Further: nearly all actives have a fitted effect of over 50% in size. Further: potency means the concentration at half of the fitted maximal effect. The essentials: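 HepG2 cells were seeded at 600 cells/well together with NanoLuc luciferase and a cell-permeant prosubstrate, preincubated 5 h at 37 C/5% CO2, then pin-dosed with compounds in DMSO. Nonlytic luminescence from viable cells was read at each time point.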
Test [13] is described as follows: qHTS RealTime-Glo MT Cell Viability Assay in HEK293 cells - 32 hour (AID 1224868). Further: nearly all actives have a fitted effect of over 50% in size. Further: potency means the concentration at half of the fitted maximal effect. The procedure, abridged:
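HEK293 cells were seeded at 600 cells/well together with NanoLuc luciferase and cell-permeant prosubstrate, preincubated 5 h at 37 C/5% CO2, then given compound in DMSO by pintool. Luminescence from viable-cell prosubstrate reduction was read repeatedly over 40 h.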

Test [14] is described as follows: qHTS RealTime-Glo MT Cell Viability Assay in HepG2 cells - 40 hour (AID 1224870). Further: nearly all actives have a fitted effect of over 50% in size. Further: potency means the concentration at half of the fitted maximal effect. The procedure, abridged:
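HepG2 cells (600/well) mixed with RealTime-Glo MT reagent, settled 5 h at 37 C/5% CO2 before compound addition. Nonlytic NanoLuc luminescence from viable-cell prosubstrate reduction read repeatedly during 40 h treatment at 37 C.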

The nature of test [15]: A CellTox Green Cytotoxicity Assay to monitor cytotoxicity in HEK293 cells - 0 hour (AID 1224869). Further: nearly all actives have a fitted effect of over 50% in size. The procedure, abridged:
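Fluorescence from a DNA-binding dye excluded by viable cells was measured repeatedly in the same HEK293 wells (600 cells/well) during continuous compound exposure at 37 C. Each assay gives one read point: 0, 8, 16, 24, 32 or 40 h.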

The target in test [16] is Thyrotropin receptor (Homo sapiens) (UniProt P16473). As to the kind of experiment: qHTS assay to identify small molecule agonists of the thyroid stimulating hormone receptor (TSHR) signaling pathway (AID 1224843; calls by dose curve; further: nearly all actives have a fitted effect of over 45% in size; further: potency means the concentration at half of the fitted maximal effect). The procedure, abridged: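 Agonist-mode screen: TSHR HEK293 cells received test chemicals for half an hour at room temperature, then HTRF cAMP detection reagents for one hour prior to fluorescence measurement. Each chemical ran as a 15-concentration series, triplicated.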
Sequence of Thyrotropin receptor (Homo sapiens) (P16473 whole entry, looked up): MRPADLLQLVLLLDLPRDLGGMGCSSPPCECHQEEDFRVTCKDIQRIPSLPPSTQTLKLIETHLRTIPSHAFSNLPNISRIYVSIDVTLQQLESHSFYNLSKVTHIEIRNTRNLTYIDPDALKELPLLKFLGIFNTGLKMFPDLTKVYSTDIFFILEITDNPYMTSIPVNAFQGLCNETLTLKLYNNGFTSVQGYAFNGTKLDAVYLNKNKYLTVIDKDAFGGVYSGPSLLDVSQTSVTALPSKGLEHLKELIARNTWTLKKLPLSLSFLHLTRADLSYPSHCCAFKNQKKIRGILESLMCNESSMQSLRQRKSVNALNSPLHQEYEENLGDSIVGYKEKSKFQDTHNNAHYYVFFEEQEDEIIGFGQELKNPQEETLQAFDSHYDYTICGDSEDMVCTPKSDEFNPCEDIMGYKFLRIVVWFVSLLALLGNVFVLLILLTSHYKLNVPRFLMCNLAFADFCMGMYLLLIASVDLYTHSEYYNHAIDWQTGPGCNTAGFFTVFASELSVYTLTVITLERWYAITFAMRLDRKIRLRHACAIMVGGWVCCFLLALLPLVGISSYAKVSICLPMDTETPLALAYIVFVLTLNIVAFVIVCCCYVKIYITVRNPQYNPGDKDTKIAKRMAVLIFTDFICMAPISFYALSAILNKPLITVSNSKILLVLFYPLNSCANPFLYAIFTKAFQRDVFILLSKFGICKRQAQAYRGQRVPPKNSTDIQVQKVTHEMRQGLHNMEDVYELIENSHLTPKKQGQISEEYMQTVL

A short description of test [17]: qHTS assay to identify small molecule antagonists of the estrogen related receptor signaling pathway with the pleiotropic PPARgamma coactivator (PGC) from Tox21 10K library (AID 1224841; call rule not given here). The procedure, abridged:
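Luminescence (One-Glo, 30 min at room temperature) after 18 h compound treatment at 37 C of PGC/ERR reporter cells plated at 2,000 cells/well and settled 6 h beforehand.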

The nature of test [18]: qHTS assay to identify small molecule agonists of the estrogen related receptor signaling pathway with the pleiotropic PPARgamma coactivator (PGC) from Tox21 10K library (AID 1224842). Further: nearly all actives have a fitted effect of over 15% in size. The procedure, abridged: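 PGC/ERR reporter cell line, 2,000 cells per well, incubated 6 h at 37 C before 23 nL compound in DMSO was added. After 18 h at 37 C, One-Glo luminescence read following 30 min at room temperature.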

Test [19] is described as follows: qHTS assay to identify small molecule antagonists of the estrogen related receptor (ERR) signaling pathway from Tox21 library (AID 1224848). Further: nearly all actives have a fitted effect of over 50% in size. Further: potency means the concentration at half of the fitted maximal effect. The essentials: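 Quantitative high-throughput format: ERR reporter cells (2,000/well) pre-incubated 6 h, treated 18 h at 37 C with compounds in DMSO alongside positive and negative controls, then read by ONE-Glo luminescence.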

The nature of test [20]: qHTS assay to identify small molecule agonists of the estrogen related receptor (ERR) signaling pathway from Tox21 library (AID 1224849; calls by dose curve; further: nearly all actives have a fitted effect of over 15% in size). The note with it: ERR reporter cell line, ONE-Glo luciferase, 18 h. The procedure, abridged:
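Luminescent agonist read-out (One-Glo, 30-minute room-temperature incubation) following 18-hour compound treatment at 37 C of the ERR cell line, which had been plated 6 hours before dosing.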
On the % scale 0 is the no-effect control and ±100 the full control effect.

Sequence of Luciferin 4-monooxygenase (Photinus pyralis) (P08659 whole entry, looked up): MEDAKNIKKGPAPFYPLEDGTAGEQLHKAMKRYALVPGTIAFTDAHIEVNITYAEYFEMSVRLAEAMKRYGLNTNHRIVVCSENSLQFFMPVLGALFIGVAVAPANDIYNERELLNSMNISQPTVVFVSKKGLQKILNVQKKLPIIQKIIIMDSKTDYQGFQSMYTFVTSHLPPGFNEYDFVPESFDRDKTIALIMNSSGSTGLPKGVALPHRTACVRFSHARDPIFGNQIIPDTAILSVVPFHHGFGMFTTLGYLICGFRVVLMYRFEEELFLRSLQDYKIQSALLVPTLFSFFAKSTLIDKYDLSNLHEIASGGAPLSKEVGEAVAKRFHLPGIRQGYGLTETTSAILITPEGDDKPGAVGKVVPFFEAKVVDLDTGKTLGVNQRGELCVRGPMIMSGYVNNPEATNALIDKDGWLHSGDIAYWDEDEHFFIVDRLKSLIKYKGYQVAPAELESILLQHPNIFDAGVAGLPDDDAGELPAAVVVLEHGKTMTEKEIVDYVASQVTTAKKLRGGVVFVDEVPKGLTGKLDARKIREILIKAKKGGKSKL

Turning to `C#Cc1ccc(-c2ccccc2F)cc1`, the Potency result in test [1], in test [3], in test [4], in test [5], in [6] and in test [7] was “inactive” each time. Further, the Potency entry in test [8], in test [9], in test [10], in [11], in test [12] and in test [13] was “inactive” each time. Besides, the Potency result in test [14] was “inactive”. Moreover, the Potency in test [2] was 30.9 µM (active).

As to `CC1=CCC(=C(C)C)CC1`, the Potency entry in [1], in test [2], in test [3], in test [4], in test [5] and in test [6] was “inactive” throughout. Moreover, the Potency result in test [7], in test [9], in [10], in [11], in test [12] and in test [13] was “inactive” throughout. Moreover, the Potency entry in test [15] is “inactive”.

As to `COc1ccc(NC(=O)CC(C)=O)cc1`, the Potency entry in test [1], in test [2], in test [3], in test [4], in test [5] and in [7] was “inactive” in each case. Further, the Potency result in [16], in [8], in test [9], in test [10], in [11] and in test [12] was “inactive” each time. Also, the Potency entry in test [13], in test [15] and in test [14] was “inactive” each time.

Turning to `CCOc1ccc2ccccc2c1C(=O)N[C@@H]1C(=O)N2[C@@H]1SC(C)(C)[C@@H]2C(=O)O`, the Potency result in test [1], in [2], in test [3], in test [4], in test [7] and in [17] was “inactive” each time. The Potency entry in test [18], in test [16], in test [9], in test [10], in test [11] and in test [19] was “inactive” throughout. Further, the Potency result in [12] and in [13] was “inactive” in each case. Further, the activity change, positive = activation in [20] (at 42.5 µM (top of the series)) was -0.57%.

Take `C#CC1(O)CC[C@H]2[C@@H]3CCC4=CCCC[C@@H]4[C@H]3CC[C@@]21C` (stereo not given in full): the Potency in [1] was 54.5 µM (active); in [7] it was 33.5 µM (active); in [16], 19.3 µM (active); in test [8], 21.9 µM (active) and 15.1 µM (active); in test [11] it was 89.8 µM (active); in [19], 61.1 µM (active) and 26.6 µM (active). In addition, the Potency in test [12] was 21.3 µM (active); in [13], 17.4 µM (active) and 19 µM (active); in test [14], 49 µM (active) and 23.9 µM (active). Also, the Potency result in test [2], in [3], in test [4], in test [17], in test [18] and in [9] was “inactive” each time. Moreover, the values for the activity change, positive = activation in [20] (at 42.5 µM (top of the series)) and in test [20] (at 92.4 µM (top of the series)) were -49.7% and -45.9%, respectively.

As for `O=S(=O)(O)c1ccc(Nc2nc(Nc3ccc(/C=C/c4ccc(Nc5nc(Nc6ccc(S(=O)(=O)O)cc6)nc(N(CCO)CCO)n5)cc4S(=O)(=O)O)c(S(=O)(=O)O)c3)nc(N(CCO)CCO)n2)cc1`, the Potency entry in test [1], in [2], in [3], in test [4], in test [7] and in [17] was “inactive” in each case. Moreover, the Potency entry in [18], in test [16], in [8], in test [19], in [12] and in [13] was “inactive” each time. Further, the Potency result in [15] and in [14] was “inactive” each time. Further, the activity change, positive = activation in [20] (at 42.5 µM (top of the series)) was 7.49%.

Turning to `C=CCCC(=O)/C=C/C1C(C)=CCCC1(C)C` (stereo not given), the Potency result in [1], in test [2], in test [3], in [4], in [5] and in [7] was “inactive” in each case. Besides, the Potency entry in [10], in test [12], in test [13] and in [14] was “inactive” in each case. Further, the Potency in [11] is 89.8 µM (active).
